Laboratory results taken from PubChem BioAssay (NCATS).
Inconclusive results are not listed. Active and inactive are the calls of the source. Calls come from the whole dose curve; as a rule, active = well fitted curve in the direction sought with a large enough effect; inconclusive = small, poorly fitted or top-dose-only effect, or another doubt; inactive = no such curve, though single readings can be large; an effect the other way counts as inactive or inconclusive.

Key:
[1] = P-glycoprotein substrates identified in KB-3-1 adenocarcinoma cell line, qHTS therapeutic library screen (AID 1346986);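 note: potency is the fitted concentration of half-maximal effect; potency is for cytotoxicity meaning loss of cell viability; nearly all actives have a fitted effect of over 60% in size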
In short: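 Cells seeded 500/well in DMEM/10% FCS; compounds pinned in dose-response; 72 h incubation; CellTiter-Glo added, 5 min, luminescence. KB-8-5-11 run ±tariquidar to test reversal of P-gp resistance.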

[2] = qHTS of pediatric cancer cell lines to identify multiple opportunities for drug repurposing: Primary screen for SJ-GBM2 cells (AID 1347091); note: potency is the fitted concentration of half-maximal effect
In short: (§1)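 Cell viability, CellTiter-Glo luminescence; 500-1,000 cells/well, 8- or 11-point titration, 48 h compound exposure at 37 degrees C, 5% CO2. Controls: DMSO neutral, bortezomib 2.3 µM final as positive.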

[3] = qHTS of pediatric cancer cell lines to identify multiple opportunities for drug repurposing: Primary screen for SK-N-MC cells (AID 1347093); note: potency is the fitted concentration of half-maximal effect
In short: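 Metabolically active cells were quantified by ATP-dependent luminescence (CellTiter-Glo, 15 min at room temperature) following 48 h treatment. Cells had been plated at 500-1,000 per well and settled for 5 h beforehand.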

[4] = qHTS of pediatric cancer cell lines to identify multiple opportunities for drug repurposing: Primary screen for BT-37 cells (AID 1347094); note: potency is the fitted concentration of half-maximal effect
In short: (§2)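 Quantitative HTS format: each compound titrated (MIPE 11 points from 0.78 nM, NPC 8 points from 0.59 nM) onto cells plated 5 hours earlier. After 48 h at 37 degrees C, CellTiter-Glo luminescence was recorded.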

[5] = qHTS of pediatric cancer cell lines to identify multiple opportunities for drug repurposing: Primary screen for NB-EBc1 cells (AID 1347095); note: potency is the fitted concentration of half-maximal effect
In short: as §2

[6] = qHTS of pediatric cancer cell lines to identify multiple opportunities for drug repurposing: Primary screen for U-2 OS cells (AID 1347096); note: nearly all actives have a fitted effect of over 50% in size
In short: (§3)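 Cells (500-1,000/well) rested 5 h, then received compounds for 48 h; metabolically active cells were measured by CellTiter-Glo luminescence. Final concentrations spanned up to 46 µM (MIPE, 11-point) or 0.59 nM-46 µM (NPC, 8-point) in primary screens, 11-point in follow-ups.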

[7] = qHTS of pediatric cancer cell lines to identify multiple opportunities for drug repurposing: Primary screen for SK-N-SH cells (AID 1347098); note: nearly all actives have a fitted effect of over 65% in size; note: potency is the fitted concentration of half-maximal effect
In short: as §3

[8] = P-glycoprotein substrates identified in KB-8-5-11 adenocarcinoma cell line, qHTS therapeutic library screen (AID 1346987); note: nearly all actives have a fitted effect of over 65% in size; note: potency is the fitted concentration of half-maximal effect
In short: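 KB-8-5-11, a colchicine-selected P-gp-overexpressing KB-3-1 subline, was grown without colchicine for the assay. Cells were seeded at 500 cells/well, dosed in concentration-response and incubated 72 h at 37 degree C, 5% CO2. Viability was read by CellTiter-Glo luminescence.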

[9] = NS1 protein of Zika virus - qHTS assay to identify small molecule inhibitors in human HEK 293 cells (AID 1347053); note: nearly all actives have a fitted effect of over 55% in size; note: potency is the fitted concentration of half-maximal effect
In short: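 HEK 293 cells pretreated with compound for 1 h, then infected with ZIKV MR766 (MOI 0.5) for 24 h at 37 C. NS1 detected by TR-FRET with two anti-NS1 antibodies; normalized to uninfected (0%) and infected (100%) wells.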

[10] = qHTS of pediatric cancer cell lines to identify multiple opportunities for drug repurposing: Primary screen for TC32 cells (AID 1347089); note: nearly all actives have a fitted effect of over 60% in size; note: potency is the fitted concentration of half-maximal effect
In short: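 In the primary qHTS, MIPE compounds were tested at 11 concentrations (0.78 nM to 46 µM) and NPC compounds at 8 (0.59 nM to 46 µM) on TC32 cells for 48 h. CellTiter-Glo luminescence gave viability.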

[11] = qHTS of pediatric cancer cell lines to identify multiple opportunities for drug repurposing: Primary screen for DAOY cells (AID 1347090); note: series mostly up to about 46 µM; nearly all actives have a fitted effect of over 55% in size
In short: as §1

[12] = qHTS of pediatric cancer cell lines to identify multiple opportunities for drug repurposing: Primary screen for A673 cells (AID 1347092); note: nearly all actives have a fitted effect of over 45% in size; note: potency is the fitted concentration of half-maximal effect
In short: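 48 h compound exposure, A673, 500-1,000 cells/well, 37 degrees C/5% CO2. MIPE: 11-point, 0.78 nM-46 µM; NPC: 8-point, 0.59 nM-46 µM (final). Readout CellTiter-Glo luminescence after 15 min RT.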

[13] = qHTS of pediatric cancer cell lines to identify multiple opportunities for drug repurposing: Primary screen for Saos-2 cells (AID 1347097); note: nearly all actives have a fitted effect of over 40% in size
In short: as §2

Measured: Potency

COc1cc2nccc(Oc3ccc(NC(=O)Nc4ccc(F)cc4F)c(F)c3)c2cc1OC
inactive: [4] | [6] | [7]
active: [1] 7.31 µM | [2] 2.96 µM | [3] 3.72 µM | [5] 2.35 µM

CS(=O)(=O)c1ccc(C2=C(c3ccccc3)C(=O)OC2)cc1
inactive: [8] | [9] | [10] | [11] | [2] | [12] | [3] | [4] | [5] | [6] | [13]

CC=C1C2C=C(C)CC1(N)c1ccc(=O)[nH]c1C2 (stereo unspecified)
inactive: [8] | [9] | [10] | [11] | [2] | [12] | [3] | [4] | [5] | [13] | [7]

CN[C@@H]1[C@@H](O)[C@@H](O[C@@H]2[C@@H](O)[C@H](O[C@H]3O[C@H](CN)[C@@H](O)[C@H](O)[C@@H]3O)[C@@H](N)C[C@@H]2NC(=O)[C@@H](O)CN)OC[C@]1(C)O
inactive: [8] | [9] | [10] | [11] | [2] | [12] | [3] | [4] | [5] | [6] | [13]

CC1(C)OC2CC3C4CC(F)C5=CC(=O)C=CC5(C)C4C(O)CC3(C)[C@]2(C(=O)CO)O1 (stereo partly specified)
inactive: [8] | [9] | [10] | [11] | [2] | [3] | [4] | [5] | [6] | [13] | [7]

CN(C)CCOc1ccc(C(=C(CCCl)c2ccccc2)c2ccccc2)cc1
inactive: [8] | [9] | [10] | [11] | [3] | [4] | [6] | [7]

C[C@@H]1C[C@H]2[C@@H]3CCC4=CC(=O)C=C[C@]4(C)[C@@]3(F)[C@@H](O)C[C@]2(C)[C@@]1(O)C(=O)CO
active: [3] 0.001 µM
inactive: [8] | [9] | [10] | [2] | [4] | [5] | [6] | [13]

CC(C)(F)C[C@H](N[C@@H](c1ccc(-c2ccc(S(C)(=O)=O)cc2)cc1)C(F)(F)F)C(=O)NC1(C#N)CC1
inactive: [8] | [9] | [10] | [11] | [12] | [3] | [6] | [13] | [7]

CC1(C)CC(=O)c2c(C(F)(F)F)nn(-c3ccc(C(N)=O)c(NC4CCC(O)CC4)c3)c2C1 (stereo unspecified)
inactive: [6]
active: [8] 418 nM | [9] 23.5 µM | [10] 208 nM | [2] 0.264 µM | [12] 0.118 µM | [3] 0.0743 µM | [5] 0.148 µM | [7] 0.304 µM

Cc1cc(CS(=O)(=O)c2ccccc2)cc(OCc2ccc(CN3CCC[C@H]3CO)cc2)c1
active: [8] 4180 nM | [12] 5.9 µM | [3] 2.64 µM
inactive: [9] | [10] | [5] | [6]

COc1ccc(CCC(=O)Nc2nc3ccc(Cl)cc3s2)cc1OC
active: [12] 18.7 µM | [7] 9.61 µM
inactive: [8] | [9] | [10] | [2] | [5] | [6]

CC1CNc2c(cccc2S(=O)(=O)N[C@@H](CCCN=C(N)N)C(=O)N2CC[C@@H](C)C[C@@H]2C(=O)O)C1 (stereo partly specified)
inactive: [8] | [9] | [10] | [6]
active: [2] 18.7 µM | [3] 6.62 µM | [4] 10.9 µM | [5] 6.62 µM

COc1ccc2c(c1)c(C1=C(c3c[nH]c4ccccc34)C(=O)NC1=O)cn2CCCN(C)C
active: [12] 23.5 µM | [5] 20.9 µM | [7] 21.5 µM
inactive: [8] | [9] | [10] | [11] | [6]

OC[C@H]1O[C@@H](OCCc2ccc(O)cc2)[C@H](O)[C@@H](O)[C@H]1O
active: [3] 26.4 µM
inactive: [8] | [9] | [10] | [2] | [4] | [6]

C=C1c2cccc(O)c2C(O)=C2C(=O)[C@@]3(O)C(O)=C(C(N)=O)C(=O)[C@@H](N(C)C)[C@@H]3[C@@H](O)[C@H]12
active: [12] 23.5 µM
inactive: [8] | [9] | [10] | [2] | [5] | [6]
